Shown is part of a subset that was picked to be rich in the strongest signals.
How the values were obtained:
Assay in all cases: glycan array binding signal (z-score within array); higher = stronger binding
Settings in all cases: glycan notation: IUPAC condensed, linker removed
[1] = target: GlcA(b1-6)Gal
Summary of the method: (§1)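 Glycan array binding is given as a within-array Z-score, which can be read as non-binding when negative. The arrays, 3228 of them, came from the Consortium for Functional Glycomics database and were retained only where the protein sequence was available. Z-scores were averaged across arrays of the same protein sequence at different concentrations or buffers and across linkers.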

[2] = target: GlcNAc(a1-4)Gal(b1-4)GalNAc
Summary of the method: as §1

[3] = target: GlcNAc(a1-4)Gal(b1-4)GlcNAc
Summary of the method: as §1

[4] = target: GlcNAc(b1-3)Gal(b1-4)GlcNAc(b1-2)[GlcNAc(b1-3)Gal(b1-4)GlcNAc(b1-6)]Man(a1-6)[GlcNAc(b1-3)Gal(b1-4)GlcNAc(b1-2)Man(a1-3)]Man(b1-4)GlcNAc(b1-4)GlcNAc
Summary of the method: as §1

[5] = target: GlcNAc(b1-3)Gal(b1-4)GlcNAc(b1-3)Gal(b1-4)GlcNAc(b1-3)Gal(b1-4)GlcNAc(b1-2)[GlcNAc(b1-3)Gal(b1-4)GlcNAc(b1-3)Gal(b1-4)GlcNAc(b1-3)Gal(b1-4)GlcNAc(b1-6)]Man(a1-6)[GlcNAc(b1-3)Gal(b1-4)GlcNAc(b1-3)Gal(b1-4)GlcNAc(b1-3)Gal(b1-4)GlcNAc(b1-2)Man(a1-3)]Man(b1-4)GlcNAc(b1-4)[Fuc(a1-6)]GlcNAc
Summary of the method: as §1

[6] = target: GlcNAc(b1-3)Gal(b1-4)GlcNAc(b1-3)Gal(b1-4)GlcNAc(b1-3)Gal(b1-4)GlcNAc(b1-3)Gal(b1-4)GlcNAc(b1-2)Man(a1-3)[GlcNAc(b1-3)Gal(b1-4)GlcNAc(b1-3)Gal(b1-4)GlcNAc(b1-3)Gal(b1-4)GlcNAc(b1-3)Gal(b1-4)GlcNAc(b1-2)Man(a1-6)]Man(b1-4)GlcNAc(b1-4)GlcNAc
Summary of the method: as §1

[7] = target: GlcNAc(b1-3)Gal(b1-4)GlcNAc(b1-6)[Gal(b1-3)]GalNAc
Summary of the method: as §1

[8] = target: GlcNAc(b1-3)Gal(b1-4)GlcNAc(b1-6)[GlcNAc(b1-3)Gal(b1-3)]GalNAc
Summary of the method: as §1

[9] = target: GlcNAc(b1-3)[GlcNAc(b1-6)]Gal(b1-4)GlcNAc
Summary of the method: as §1

[10] = target: Kdn(a2-3)Gal(b1-3)GlcNAc
Summary of the method: as §1

[11] = target: Man(a1-2)Man(a1-2)Man(a1-3)Man
Summary of the method: as §1

[12] = target: Man(a1-2)Man(a1-3)Man
Summary of the method: as §1

[13] = target: Man(a1-3)[Man(a1-6)]Man(b1-4)GlcNAc(b1-4)GlcNAc
Summary of the method: as §1

[14] = target: Man(a1-6)Man
Summary of the method: as §1

[15] = target: Neu5Ac(a2-3)Gal(b1-4)GlcNAc(b1-2)Man(a1-3)[Neu5Ac(a2-6)Gal(b1-4)GlcNAc(b1-2)Man(a1-6)]Man(b1-4)GlcNAc(b1-4)GlcNAc
Summary of the method: as §1

[16] = target: Neu5Ac(a2-3)Gal(b1-4)GlcNAc(b1-2)[Neu5Ac(a2-3)Gal(b1-4)GlcNAc(b1-6)]Man(a1-6)[Neu5Ac(a2-3)Gal(b1-4)GlcNAc(b1-2)Man(a1-3)][GlcNAc(b1-4)]Man(b1-4)GlcNAc(b1-4)GlcNAc
Summary of the method: as §1

[17] = target: Neu5Ac(a2-3)Gal(b1-4)GlcNAc(b1-3)Gal(b1-4)GlcNAc(b1-3)Gal(b1-4)GlcNAc(b1-2)Man(a1-3)[Neu5Ac(a2-3)Gal(b1-4)GlcNAc(b1-3)Gal(b1-4)GlcNAc(b1-3)Gal(b1-4)GlcNAc(b1-2)Man(a1-6)]GalNAc
Summary of the method: as §1

[18] = target: Neu5Ac(a2-3)Gal(b1-4)GlcNAc(b1-3)Gal(b1-4)GlcNAc(b1-6)[Gal(b1-3)]GalNAc
Summary of the method: as §1

[19] = target: Neu5Ac(a2-3)Gal(b1-4)[Fuc(a1-3)]GlcNAc(b1-3)Gal
Summary of the method: as §1

[20] = target: Neu5Ac(a2-3)Gal(b1-4)[Fuc(a1-3)]GlcNAc(b1-3)GalNAc
Summary of the method: as §1

[21] = target: Neu5Ac(a2-6)Gal(b1-3)GlcNAc(b1-3)[Gal(b1-4)GlcNAc(b1-6)]Gal(b1-4)Glc
Summary of the method: as §1

[22] = target: Neu5Ac(a2-6)Gal(b1-4)Glc
Summary of the method: as §1

[23] = target: Neu5Ac(a2-6)Gal(b1-4)GlcNAc(b1-2)Man(a1-3)[Neu5Ac(a2-6)Gal(b1-4)GlcNAc(b1-2)Man(a1-6)]Man(b1-4)GlcNAc(b1-4)GlcNAc
Summary of the method: as §1

[24] = target: Neu5Ac(a2-6)Gal(b1-4)GlcNAc(b1-3)Gal(b1-4)GlcNAc(b1-3)Gal(b1-4)GlcNAc(b1-2)Man(a1-3)[Neu5Ac(a2-6)Gal(b1-4)GlcNAc(b1-3)Gal(b1-4)GlcNAc(b1-3)Gal(b1-4)GlcNAc(b1-2)Man(a1-6)]GalNAc
Summary of the method: as §1

[25] = target: Neu5Ac(a2-6)GalNAc
Summary of the method: as §1

[26] = target: Neu5Ac(a2-6)GalNAc(b1-4)GlcNAc
Summary of the method: as §1

[27] = target: Neu5Ac(a2-8)Neu5Gc(a2-3)Gal(b1-4)GlcNAc
Summary of the method: as §1

[28] = target: Neu5Ac9Ac(a2-6)Gal(b1-4)GlcNAc
Summary of the method: as §1

B1: PX14343G-pdi-535-24-535 (Parabacteroides distasonis) (protein)
chain: LDTVPKDQLAPSTTWQTEADAKGFIVGCYKDLLDGNTLLYLDCGSDIGYNNFPWEGFRPWGDGSLSSSNPGQILYDYKSIRKANTFLENVDKVTFSSDAVKANYVAQAKAIRAYKYFLMNWWYGGVPIISSYSSADEAKVERNTEQEVRDYIAKDLDEALAGIAEAPEARGYIAKGAVLAIKMREALYYGDWQKAKDAAKAIIDLKQYELDPDYTNLFKVSGVDSKEIILADQNIETLDGLGTIGQMYNNVDQGWSSIVPTQNLVDMYEMSDGLTKEESKTYDAKHPFANRDPRMAMTILYPGRDWRGDVLNTLDEKLQDGTVNKNFPTYTDNASKSALTWAKYLDPMDQYGDVWSSGACPIVFRYAEVLLTYAEAANELSGPSDEIYGYLNQIRQRVGMGEVDKAKYGTKDKLRELIRRERTVELAGEGLRRADIVRWQEDGKMLAEKVMNGDLLRVTGTINYGESEPTKRAEITGTAVIETRQFSSRNRYLPIPQTSMDKNPNLKQNPGY
**Q.** B1 was tested. Which “glycan array binding signal (z-score)” value [1] did it give?
**A.** -0.046

**Q.** And the “glycan array binding signal (z-score)” value [2]?
**A.** -1.02

**Q.** And the “glycan array binding signal (z-score)” value [3]?
**A.** 2.04

**Q.** And the “glycan array binding signal (z-score)” value [4]?
**A.** 2.37

**Q.** And the “glycan array binding signal (z-score)” value [5]?
**A.** 0.865

**Q.** And the “glycan array binding signal (z-score)” value [6]?
**A.** 0.208

**Q.** What about the “glycan array binding signal (z-score)” value [7] of the same binder?
**A.** -1.23

**Q.** And the “glycan array binding signal (z-score)” value [8]?
**A.** 0.869

**Q.** And the “glycan array binding signal (z-score)” value [9]?
**A.** 1

**Q.** What about the “glycan array binding signal (z-score)” value [10] of the same binder?
**A.** 0.143

**Q.** What about the “glycan array binding signal (z-score)” value [11] of the same binder?
**A.** 0.086

**Q.** And the “glycan array binding signal (z-score)” value [12]?
**A.** -0.387

**Q.** What about the “glycan array binding signal (z-score)” value [13] of the same binder?
**A.** -0.762

**Q.** What about the “glycan array binding signal (z-score)” value [14] of the same binder?
**A.** 2.08

**Q.** And the “glycan array binding signal (z-score)” value [15]?
**A.** -0.159

**Q.** What about the “glycan array binding signal (z-score)” value [16] of the same binder?
**A.** -0.038

**Q.** And the “glycan array binding signal (z-score)” value [17]?
**A.** 2

**Q.** What about the “glycan array binding signal (z-score)” value [18] of the same binder?
**A.** 1.55

**Q.** And the “glycan array binding signal (z-score)” value [19]?
**A.** -0.539

**Q.** What about the “glycan array binding signal (z-score)” value [20] of the same binder?
**A.** 0.588

**Q.** What about the “glycan array binding signal (z-score)” value [21] of the same binder?
**A.** -0.502

**Q.** What about the “glycan array binding signal (z-score)” value [22] of the same binder?
**A.** -0.218

**Q.** What about the “glycan array binding signal (z-score)” value [23] of the same binder?
**A.** -0.872

**Q.** And the “glycan array binding signal (z-score)” value [24]?
**A.** 1.49

**Q.** What about the “glycan array binding signal (z-score)” value [25] of the same binder?
**A.** -0.874

**Q.** And the “glycan array binding signal (z-score)” value [26]?
**A.** -0.103

**Q.** What about the “glycan array binding signal (z-score)” value [27] of the same binder?
**A.** 16.3

**Q.** What about the “glycan array binding signal (z-score)” value [28] of the same binder?
**A.** 0.187
